# Source: PubChem BioAssay (The Scripps Research Institute Molecular Screening Center)
# MITF inh: blocks human microphthalmia-associated transcription factor. O75030. inhibition, % at 2.6 µM. 650,000 compounds, 0.91% hits. AlphaScreen MITF homodimerization, bead proximity signal; in the data active = inhibition above about 50%;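 also: 0% = vehicle wells with protein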
# GPR151 ag: activators of human GPR151. PathHunter beta-arrestin GPR151 cells, luminescence. 650,000 compounds, 1% hits. activation, % at 11.2 µM. Q8TDV0. AID 1508602; in the data active = activation above about 4.9%;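 also: 0% = median of compound wells and 100% = cells with positive control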
# FBW7 act: activators of human E3 ligase FBW7; 650,000 compounds, 0.13% hits; AlphaScreen FBW7–phospho-cyclin E peptide binding, activator screen; normalized activity (activation), % at 26.1 µM; in the data active = normalized activity above about 1.9%;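 also: purified mutant Fbw7 with reduced substrate affinity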
# TEAD-YAP block: TEAD-YAP interaction inhibition | 640,000 compounds, 1.4% hits | inhibition, % at 9.12 µM | HEK-TIYL cells, TEAD-Gal4/YAP UAS-luciferase luminescence; in the data active = inhibition above about 32%;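 also: 0% = median of test compound wells and 100% = reference inhibitor wells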
# GPR151 confirm: human GPR151 activation, confirmation screen | shares compounds with GPR151 ag | GPR151 PathHunter beta-arrestin cells, luminescence, 90 min; % of EA-reagent control over plate median | activation, % at 11.2 µM | 6,700 tested, under 10 active | AID 1508609;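 active = mean percent activation across replicates above the confirmation screen cutoff of 4.91%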
# GPR119 counter: activates human GPR119 in a GPR151 counter-screen. shares compounds with GPR151 ag. GPR119 PathHunter beta-arrestin cells, luminescence, 90 min; 0 = compound-well median, 100 = enzyme-acceptor control. activation, % at 11.2 µM. 6,700 compounds, 0.3% hits;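 active = mean percent activation in the counterscreen above 29.09%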;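 also: counterscreen on off-target GPR119 to flag nonselective hits from the GPR151 activator screen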
# Target sequence (Q8TDV5 whole entry, looked up): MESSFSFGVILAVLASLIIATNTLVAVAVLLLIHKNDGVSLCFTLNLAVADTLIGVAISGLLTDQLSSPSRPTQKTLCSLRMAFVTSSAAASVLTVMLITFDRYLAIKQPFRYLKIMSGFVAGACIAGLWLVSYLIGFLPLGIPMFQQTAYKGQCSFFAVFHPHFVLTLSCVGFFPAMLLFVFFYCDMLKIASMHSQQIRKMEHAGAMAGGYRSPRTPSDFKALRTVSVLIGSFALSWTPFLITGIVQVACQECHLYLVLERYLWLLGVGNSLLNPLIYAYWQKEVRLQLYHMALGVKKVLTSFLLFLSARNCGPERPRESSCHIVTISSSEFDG
# Starred values were filed as active, the others as inactive; . = no result shown. In the library only some 3.5% were active in any assay of this set; here they are far more common.
SMILES,MITF inh,GPR151 ag,FBW7 act,TEAD-YAP block,GPR151 confirm,GPR119 counter
O=C(CCCc1ccccc1)Nc1ccc(F)cc1,-4,6.1*,0,-90,-1,-13
COCCn1c(SCc2cccc(Cl)c2)nc2c([nH]c3ccccc32)c1=O,1,11*,0,-1,-1,-2
CN1CCN(S(=O)(=O)c2ccc(C3CCCCC3)cc2)CC1,4,5.3*,0,2,1,-2
COc1cccc(N2CC(C(=O)N3CCN(CCn4nc(C)cc4C)CC3)CC2=O)c1 (stereo not drawn),9,8.1*,0,5,2,0
COC(=O)c1c(C)oc2c1cc(NS(=O)(=O)c1cc(C)ccc1C)c1ccccc12,-8,5,0,-8,.,.
CNc1cc(N2CCN(S(=O)(=O)c3ccc4c(c3)CCCC4)CC2)ccc1[N+](=O)[O-],-5,13*,0,4,-1,0
Cc1c(Cl)cccc1NC(=O)C1CCCN(c2nnc(N3CCCC3=O)s2)C1 (stereo not drawn),-4,-2,0,-2,.,.
NS(=O)(=O)c1ccc(CCn2c(-c3ccc(Cl)s3)csc2=Nc2ccc(OC(F)(F)F)cc2)cc1,-4,3,0,2,.,.
Cc1nc(C)n(-c2ccc(Nc3cc(-c4nn(-c5nccs5)cc4-c4ccccc4)ccn3)cc2)n1,3,0,0,11,.,.
COc1ccc(-c2csc(Nc3ccccc3)n2)cc1F,7,6.5*,0,-68,2,1
COc1ccc(-c2cnc(S(=O)CC(=O)NCc3ccccc3)n2C)cc1 (stereo not drawn),-2,0,0,7,.,.
OCC1CCN(C2CCCN(C3CCN(c4cccc(Cl)c4)CC3)C2)CC1 (stereo not drawn),6,5.1*,0,-2,0,-4
CCn1c(CNc2ccc(OC)cc2)nnc1SCC(=O)Nc1ccccc1Cl,6,0,0,2,.,.
Cc1cc(N2CCN(c3ccc(F)cc3)CC2)nc(-n2cc([N+](=O)[O-])cn2)n1,-11,-1,0,1,.,.
COc1ccc(C(=O)NC(=S)N2CCOCC2)cc1,0,6.1*,0,10,-1,6
CCOC(=O)C(C)Sc1nc2c(c(=O)n1-c1ccccc1)SCC2 (stereo not drawn),6,0,0,-8,.,.
CC(C)(C)c1ccc(C(=O)NCC(=O)N/N=C/c2ccc3c(c2)OCO3)cc1,-14,0,0,-1,.,.
Cc1ccccc1NC(=O)Cn1nc(C)n2cccc2c1=O,7,8.6*,0,4,-1,-12
CCn1c(CCNC(=O)C(C)(C)C)nc2ccccc21,1,6.7*,0,-8,2,3
Cn1cc(CN2CCCC(CCC(=O)NCc3ccc(F)c(F)c3)C2)cn1 (stereo not drawn),11,0,0,8,.,.
CCCCOC(=O)c1ccc(NC(=O)c2c(-c3ccccc3Cl)noc2C)cc1,12,-1,0,4,.,.
COc1ccc(S(=O)(=O)Nc2cccc([N+](=O)[O-])c2)c(Cl)c1Cl,-3,5.2*,0,13,-1,-4
CC(C)(C)C(=O)N1CCc2nc3ccccn3c(=O)c2C1,-4,6.8*,0,3,0,-5
O=Cc1coc2c(CCl)cc(Br)cc2c1=O,4,2,0,6,.,.
O=C(Nc1sc2c(c1C(=O)O)CCCC2)c1ccc(Br)cc1,4,-1,0,0,.,.
SMILES,MITF inh,GPR151 ag,FBW7 act,TEAD-YAP block,GPR151 confirm,GPR119 counter
C#CCSc1nsc(NC(=O)Nc2cccc(F)c2)n1,1,7.1*,0,36*,1,-1
CN(c1ccccc1)S(=O)(=O)c1nnc(NC(=O)c2ccccc2F)s1,9,10*,0,6,1,0
N/C(=N\OC(=O)/C=C/c1ccccc1)c1cccnc1,13,-1,0,-52,.,.
CCCc1nnc(NC(=O)NCN2C(=O)C3C4C=CC(C4)C3C2=O)s1 (stereo not drawn),-7,2,0,6,.,.
Cc1ccccc1CSc1nn2c(=O)c(C)nnc2s1,-6,6.8*,-1,1,1,14
COc1ccc(/C=N/Nc2nnc(Cc3ccccc3)c(=O)[nH]2)cc1OC,15,0,0,4,.,.
NC(=O)c1ccccc1Nc1cc(NC(=O)Cc2ccc(F)cc2)ncc1F,15,-1,0,15,.,.
CCc1ccc(NC(=O)CSc2nc3ncccc3[nH]2)cc1,0,6.5*,0,-10,1,5
N#C/C(=C/c1ccccc1[N+](=O)[O-])c1ccc2c(c1)OCO2,6,5.7*,0,-8,0,-13
CCN1CCN(C2CCN(Cc3ccccc3C)CC2)CC1,14,0,0,-3,.,.
CCOc1ccccc1-n1nnnc1SCC(=O)NC(C)(C)C,-1,6.9*,0,3,1,2
COc1cc(/C=N/NC(=O)c2ncn[nH]2)cc(OC)c1OC,13,-1,0,15,.,.
Cc1nc2ccc(S(=O)(=O)NC(CC(C)C)C(=O)NC(C)(C)C)cc2s1 (stereo not drawn),-20,1,0,-30,.,.
O=C(CSC(=S)N1CCCCC1)c1ccc([N+](=O)[O-])cc1,20,6.1*,0,-32,0,-5
COc1ccccc1NC1=NS(=O)(=O)c2cc([N+](=O)[O-])ccc21,15,1,0,3,.,.
O=C(O)C1C(C(=O)Nc2ccccc2)C2C=CC1C21CC1 (stereo not drawn),6,7.5*,0,3,1,16
COc1cccc(C=O)c1OCc1ccc(F)cc1,-12,5.2*,0,0,1,-5
COCCCNC(=O)CN1C(=O)C(C(C)C)Oc2ccc(C)cc21 (stereo not drawn),2,6.1*,0,4,0,13
Cc1ccc(NC(=O)c2cccs2)cc1NC(=O)c1cnccn1,5,5.9*,0,5,0,4
Cc1cnccc1NC(=O)c1cccs1,-16,0,0,3,.,.
COC(=O)Cc1cnc(NC(=O)C(C)(C)Oc2ccc(Cl)cc2)s1,13,-1,0,2,.,.
COc1cc(C2NC(=O)NC(C)=C2C(C)=O)cc(Br)c1OCc1ccccc1 (stereo not drawn),19,5.7*,0,-8,2,10
COc1ccc2oc(=O)c(N(C)S(=O)(=O)c3ccc(C)cc3)cc2c1,15,5.1*,0,2,-1,-2
COc1ccc(-c2[nH]nc3c2C2(C(=O)Nc4ccc(C)c(Br)c42)C(C#N)=C(N)O3)cc1 (stereo not drawn),4,1,0,6,.,.
Cc1ccc(NC(=O)C2CC(=O)N(c3ccc(F)cc3)C2)c(C)c1 (stereo not drawn),3,19*,0,8,0,13
